PubChem BioAssay (NCATS)
Results filed as inconclusive are left out. Calls follow the shape of the dose curve; as a rule, active = well fitted activation curve with a large enough effect in the main read-out, with a control signal flat (not every such curve was filed as active); inconclusive = small, poorly fitted or top-dose-only effect, or effect the other way, or a change in a side signal; inactive = flat fitted curve, though single readings scatter.

What follows are molecules tested against 3',5'-cyclic-AMP phosphodiesterase 4B (Homo sapiens) (UniProt Q07343) (assay: qHTS Assay for Inhibitors of PDE-IV (AID 607; also: % of control where 0% means no effect)). Conditions: HEK293 ACTOne CNG channel cells, membrane potential fluorescence; series mostly up to 22.9 µM; activation (PDE inhibition): at the top concentration.
Chain of 3',5'-cyclic-AMP phosphodiesterase 4B (Homo sapiens) (Q07343 whole entry, looked up): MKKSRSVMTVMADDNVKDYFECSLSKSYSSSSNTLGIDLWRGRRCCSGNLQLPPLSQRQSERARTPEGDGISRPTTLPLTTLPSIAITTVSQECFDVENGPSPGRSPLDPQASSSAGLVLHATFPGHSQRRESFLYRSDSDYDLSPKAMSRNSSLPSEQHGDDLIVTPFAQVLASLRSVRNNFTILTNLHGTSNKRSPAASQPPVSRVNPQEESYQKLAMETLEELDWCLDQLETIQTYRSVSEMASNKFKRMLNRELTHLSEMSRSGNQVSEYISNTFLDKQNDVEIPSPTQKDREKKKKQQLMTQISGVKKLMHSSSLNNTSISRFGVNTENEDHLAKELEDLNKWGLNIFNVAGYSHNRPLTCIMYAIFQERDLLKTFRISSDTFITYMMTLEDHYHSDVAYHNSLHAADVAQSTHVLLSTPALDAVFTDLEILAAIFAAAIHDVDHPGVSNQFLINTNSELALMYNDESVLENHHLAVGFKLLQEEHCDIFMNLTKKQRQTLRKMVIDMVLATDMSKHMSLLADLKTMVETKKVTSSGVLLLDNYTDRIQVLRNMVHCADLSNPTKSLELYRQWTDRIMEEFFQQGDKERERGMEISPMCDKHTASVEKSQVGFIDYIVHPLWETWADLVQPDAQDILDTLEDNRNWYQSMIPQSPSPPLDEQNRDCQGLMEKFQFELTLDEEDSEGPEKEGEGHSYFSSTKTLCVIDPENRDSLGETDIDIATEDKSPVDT
How it was run: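 Cell-based read-out of cAMP via a modified cyclic nucleotide-gated channel and membrane potential dye (535/590 nm) in HEK293 cells expressing PDE4 endogenously. Compounds tested up to 22.9 uM final; 100 uM RO 20-1724 reference.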

Activation (PDE inhibition), inactive:
COC(=O)N1CCC2(CCCN(Cc3ccccc3OC)C2)CC1 25.7%
Cc1noc(C)c1C(=O)N1CCC[C@@]2(CCN(Cc3ccccc3)C2)C1 11.8%
O=S(=O)(c1ccccc1)N1CCC2(CCCN(c3ncccn3)C2)CC1 -2.54%
COc1ccc(NC(=O)N2CCCC3(CCNCC3)C2)cc1 -2.96%
COc1ccc(NC(=O)N2CC3(CCN(C(C)=O)CC3)C2)cc1 -4.59%
CC(=O)N1CCC2(CC1)CN(c1ccccc1)C2 -7.55%
COc1ccccc1CN1CC[C@@]2(CCCN(C(=O)c3cccn3C)C2)C1 7.63%
Cn1cccc1C(=O)N1CCC[C@@]2(CCN(Cc3cc(C(F)(F)F)cc(C(F)(F)F)c3)C2)C1 26.3%
COc1ccccc1CN1CC[C@@]2(CCCN(C(C)=O)C2)C1 -0.15%
COc1ccccc1CN1CC[C@@]2(CCCN(S(C)(=O)=O)C2)C1 5.47%
O=C(c1csnn1)N1CCC2(CC1)CN(c1ccccc1)C2 0.906%
COc1ccc(NC(=O)N2CC[C@@]3(CCCN(C(=O)c4cnccn4)C3)C2)cc1 14.7%
CC(C)CN1CC[C@@]2(CCCN(C(=O)c3csnn3)C2)C1 6.89%
CC(=O)N1CCC2(CC1)CCN(C(=O)Nc1cccc(F)c1)CC2 9.07%
O=C(c1cnccn1)N1CCC2(CCCN(c3ccccc3)C2)CC1 4.06%
O=C(c1ccncc1)N1CCC2(CC1)CCN(C(c1ccccc1)c1ccccc1)CC2 9.38%
COCC(=O)N1CCC[C@@]2(CCN(C(=O)Nc3cccc(F)c3)C2)C1 -0.121%
CC(C)NC(=O)N1CCCC2(CCN(C(=O)c3cccc(F)c3)CC2)C1 -1.85%
